High-throughput results: PubChem, National Center for Advancing Translational Sciences (NCATS)
MARV entry inh – Marburg virus entry inhibition; Marburg virus pseudotyped entry inhibition, cell reporter; Potency, µM (series often up to 37.8 µM), for the others: at the highest dose activity change, negative = inhibition, hits mostly inhibitors; 300,000 compounds, 1.8% hits; calls by dose curve; tested in HEK293 cells; further: potency means the concentration at half of the fitted maximal effect; on the % scale 0 is the no-effect control and ±100 the full control effect
Shiga toxin inh – inhibitors of Shiga toxin in Vero cells; inhibition, % at 38.7 µM; AID 2315; 290,000 compounds, 9.2% hits; Vero cells, Shiga toxin protein synthesis inhibition reporter; in the data active means inhibition mostly above about 28%, no sharp cut-off; inactive means mostly below about 43%; further: 0% is about no effect
Lassa entry inh – Lassa virus entry inhibition; 300,000 compounds, 1.2% hits; Lassa virus pseudotype entry inhibition, cell reporter; Potency, µM (doses to about 37.9 µM), inactives show at the top dose activity change, negative = inhibition, actives largely listed as inhibitors; calls by dose curve; tested in HEK293 cells; further: potency means the concentration at half of the fitted maximal effect; on the % scale 0 is the no-effect control and ±100 the full control effect; nearly all actives have a fitted effect of over 50% in size
CHX counter – affects cycloheximide protein synthesis inhibition readout, counter-screen; max response, %; AID 2314; cell reporter, cycloheximide protein synthesis inhibition counterscreen; 300,000 compounds, 12% hits; in the data active means max response mostly above about 13%, no sharp cut-off; inactive means mostly below about 14%; further: read at 38.3 µM for the half of the compounds with a filed dose; 0% is about no effect
Numbers without * were called inactive; ? = inconclusive; · = no result shown; + = active, no number; [ ] = remark or other dose. The list is not random: actives were taken first. Their share in the collection is about 12%.

SMILES	MARV entry inh	Shiga toxin inh	Lassa entry inh	CHX counter
O=C(O)/C=C/C(=O)Nc1ccc(C2(c3ccc(NC(=O)/C=C/C(=O)O)cc3)c3ccccc3-c3ccccc32)cc1	·	-4	·	0
O=C1NC(O)=NC1(c1ccccc1)c1ccccc1	?	·	2%	·
CCCC(=O)n1nc(-c2cccnc2)nc1NCc1ccccc1	?	-11	5%[46.1 µM]	-2
COC(=O)c1ccc(NC(=S)Nc2ccc(O)cc2)cc1	7%	14	1%	5
COc1ccc(C)cc1NC(=O)c1cnc2n(c1=O)CCS2	8%	6	?	10*
COC(=O)c1c(C)[nH]c(O)c1C=Nc1ccc(C(C)C)cc1	-12%	39*	-2%	22*
Cc1cc(O)c(NC(=O)c2cccc([N+](=O)[O-])c2)cc1C	0%[46.1 µM]	47*	14%	22*
COC(=O)[C@](C)(N)Cc1ccc(O)cc1	7%	·	·	·
N/C(=N\OC(=O)Cc1ccccc1)c1cccnc1	12%	37	-24%[14.3 µM]	21*
N#Cc1ccccc1Sc1ccccc1N	?	-19	13%	-2
Cc1cccc(C)c1OCc1cc(C(=O)N(C)Cc2nc3ccccc3[nH]2)no1	?	21	-1%	13
O=C(Cn1cc(S(=O)(=O)N2CCCC2)c(S(=O)(=O)N2CCCC2)c1)Nc1ccccc1	·	·	5%[46.1 µM]	·
O=C(Nc1ccccc1F)c1ccc(OCc2ccccc2)cc1	-2%	86*	?	49*
CCOc1ccc(NC(=O)/C=C/c2ccccc2)c([N+](=O)[O-])c1	-26%	29	19%	25*
COc1ccc2nc(NC(=O)c3cccc(S(=O)(=O)N4CCOCC4)c3)sc2c1	?	39	?	14
COc1ccc(C(=O)NCCCOC(=O)c2ccc(OC)cc2)cc1	-13%[46.1 µM]	-9	?	-3
COC(=O)c1cc(Sc2c(Cl)cccc2Cl)ccn1	11µM*	24	-24%	-2
CCOC(=O)CNC(=O)c1ccc(Br)s1	·	1	·	2
CNCCCOc1cccc(OC(C)C)c1	?	141*	-1%	19*
C/C(N)=C(/C#N)C(=O)CSc1nnc(Nc2cccc(C)c2C)s1	12%[46.1 µM]	40*	-15%[46.1 µM]	22*
CCCCOc1ccc(CSC2=NCCN2)cc1[N+](=O)[O-]	?	15	1%	1
CC(C)(C)OC(=O)N1CCC(N2CCN(Cc3ccccc3)C(=O)C2=O)CC1	·	·	-8%[46.1 µM]	·
Cc1ccc(-c2nnc(SCC(=O)N/N=C/c3c(C)nn(-c4ccccc4)c3C)n2-c2ccc(C)cc2)cc1	?	10	7.1µM*	-2
NS(=O)(=O)c1ccc(N=Cc2c(O)[nH]c3ccc4ncsc4c23)cc1	·	·	7.1µM*	·
O=C(CSCc1cc(=O)n2nc(C3CC3)sc2n1)Nc1ccccc1Cl	2%[46.1 µM]	-7	5%[46.1 µM]	0
SMILES	MARV entry inh	Shiga toxin inh	Lassa entry inh	CHX counter
Cn1c(-c2ccc(C(C)(C)C)cc2)n[nH]c1=S	-21%	59*	?	36*
CCC(=O)Nc1ccc(C(=O)NNC(=O)c2cccs2)cc1	2%	19	37%[14.3 µM]	0
C=CCn1c(SCC(=O)NCCOC)nnc1-c1cc2c(s1)CCC(CC)C2 (stereo not given)	?	-70	-11%	15*
COC(=O)c1cc2ccccc2c(-c2c(OC)c(C(=O)OC)cc3ccccc23)c1OC	6.5µM*	-8	?	12
Cc1cccnc1NCc1ccc(O)c2ncccc12	?	-11	?	2
CCOC(=O)c1[nH]c(CSc2nnc(-c3ccc(OC)cc3)o2)c(C(=O)OCC)c1C	-1%	-6	-25%	12
O=C(Nc1ccc(OCc2ccccc2)cc1)c1ccccc1	?	26	23%	14*
O=C(CN1CCN(c2ccccc2F)CC1)N1CCc2ccccc21	1%[46.1 µM]	16	13%	14*
CCOc1ccc(N/C=C/C(=O)c2ccccc2)c([N+](=O)[O-])c1	?	46*	1.1µM*	59*
CC(=O)N1CCc2cc(CNS(=O)(=O)c3cccs3)ccc21	·	·	1%[46.1 µM]	·
COc1ccc(-c2nc(N)nc(C)c2Oc2ccccc2Br)c(O)c1	?	5	?	-4
O=C(CC1C(=O)NCCN1CC(c1ccccc1)c1ccccc1)NC1CC1 (stereo not given)	?	-5	1%[46.1 µM]	-1
O=C(Nc1ccccc1)Nc1cccc(C(F)(F)F)c1	-6%[46.1 µM]	80*	-15%	30*
CC(=O)/C=C/c1ccc2ccccc2n1	?	28	?	22*
CC1Cc2ccccc2N1C(=O)CCS(=O)(=O)c1cccs1 (stereo not given)	19%	60*	16%	33*
CCOC(=O)/C(=C\c1ccccc1)NC(=O)c1ccccc1	·	41	·	19*
CC1=NN(C(=O)c2ccco2)C(O)(c2ccccc2)C1 (stereo not given)	6%[46.1 µM]	80*	?	45*
Cn1cc(CNC(=O)c2ccc3nc(Cc4ccccc4F)oc3c2)cn1	7%	89*	-16%	59*
COc1ccc2nc(NCc3cccnc3)sc2c1	·	49*	·	22*
CCS(=O)(=O)N1CCN(C(=O)c2cccc3ccccc23)CC1	?	·	?	-3
COc1ccc(NC(=O)C(=O)N2N=C(C(C)C)CC2(O)C(F)(F)F)cc1 (stereo not given)	-6%	-11	-11%	-4
CC(NC(=O)c1cnc2ccccc2n1)c1ccccc1 (stereo not given)	?	41	5%[46.1 µM]	23*
CC(=O)O[C@H]1CC[C@]2(C=O)C3CC[C@]4(C)[C@@H](C5=CC(=O)OC5)CC[C@]4(O)C3CC[C@]2(O)C1 (stereo not given in full)	·	-14	·	-7
CCCCOC(=O)c1ccc(OC(=O)c2cccnc2)cc1	23%	33*	-6%	24*
O=C(NC(=S)Nc1ccccc1N1CCCC1)c1ccccc1Br	·	4	·	7
SMILES	MARV entry inh	Shiga toxin inh	Lassa entry inh	CHX counter
COc1ccc(S(=O)(=O)N2CC(C)N(C(=O)N(C)C)C2C(C)C)cc1 (stereo not given)	-1%[46.1 µM]	-4	10%	-4
O=C(CCc1ccccc1)Nc1nccs1	·	·	·	20*
C#CCNC(=O)C1=C[C@H](C2CCCCC2)C[C@H](OCc2ccc(CO)cc2)O1	·	52*	·	14*
Cc1nnc(C)n1/N=C/c1cccnc1	-1%[46.1 µM]	-12	-15%	-3
Cc1c(/C=N/Nc2ccc([N+](=O)[O-])cn2)c2ccccc2n1Cc1ccccc1	·	24	·	20*
CC(=O)OCC1=C(C(=O)O)N2C(=O)C(NC(=O)CCn3nc(C(F)(F)F)c(Br)c3C3CC3)C2SC1 (stereo not given)	-10%[46.1 µM]	23	-6%	-2
COC(=O)c1ccc(/C=C/C(=O)c2ccc(OC)c(OC)c2)cc1	-2%	22	-22%	13
CCC1CCCCN1C(=S)Nc1ccc(OC(F)F)cc1 (stereo not given)	0%	12	-10%	6
O=C(NCCc1ccc(F)cc1)c1cc(=O)c2ccccc2o1	-4%[46.1 µM]	30	?	25*
O=c1c2cc(N3CCOCC3)ccc2[nH]c(=S)n1CC1CCCO1 (stereo not given)	-17%	54*	?	10
Oc1cncc(Cc2ccccc2)c1	0%	-14	?	-2
COc1ccc(-c2nc(C#N)c(NCC3CCCO3)o2)cc1 (stereo not given)	4%	73*	12%	25*
O=C(Nc1ccc(F)cc1)c1nsc(Cl)c1Cl	0%	68*	?	29*
COc1ccccc1NC(=O)Nc1nc(C(C)(C)C)cs1	?	50	?	21*
